# From PubChem BioAssay (NCATS)
# Several values for one entry are separate records, joined by “and”; a condition that tells them apart may be missing. Equal entries are not always repeated. Inconclusive results are not listed. A call without a number means that no potency is given here. Unmarked numbers belong to inactive results. Activity calls are given as the source filed them. Unless noted, calls follow the shape of the dose curve; as a rule, active = well fitted curve in the direction sought with a large enough effect; inconclusive = small, poorly fitted or top-dose-only effect, or another doubt; inactive = no such curve, though single readings can be large; an effect the other way counts as inactive or inconclusive. Where a SMILES comes first, the peptide text is derived from it. The star is where a group is joined. AFC = O=c1cc(C(F)(F)F)c2ccc(N*)cc2o1
# How the values were obtained:
# [1] = P-glycoprotein substrates identified in KB-3-1 adenocarcinoma cell line, qHTS therapeutic library screen (AID 1346986); also: nearly all actives have a fitted effect of over 60% in size
# Outline: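 Counter-screen: cherry-picked hits retested in the KB pair and in HEK-293 pcDNA/MDR-19 cells ± tariquidar. Primary screen used 72 h CellTiter-Glo viability in KB-3-1 and KB-8-5-11.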
# [2] = P-glycoprotein substrates identified in KB-8-5-11 adenocarcinoma cell line, qHTS therapeutic library screen (AID 1346987); also: nearly all actives have a fitted effect of over 65% in size; also: potency is read from the fitted curve at half-maximal effect; as to activity change, negative = cytotoxicity: series mostly up to about 44 µM
# Outline: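 KB-8-5-11: colchicine-selected sub-line of KB-3-1 over-expressing P-gp; assay medium lacked colchicine. 72 h drug exposure at 37 degree C, CellTiter-Glo.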
# [3] = Natriuretic polypeptide receptor (hNpr1) antagonism - Pilot counterscreen GloSensor control cell line (AID 1347045; calls by dose curve; also: series mostly up to about 38 µM)
# Outline: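 HEK293 cells carrying the GloSensor cGMP sensor (GIP/pGS-40F) were loaded with 2% GloSensor reagent for 2 h, exposed to compounds for 30 min, and then stimulated with 50 uM sodium nitroprusside for 20 min at room temperature.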
# [4] = molecular target: Atrial natriuretic peptide receptor 2 (Homo sapiens) (UniProt P20594); assay: Natriuretic polypeptide receptor (hNpr2) antagonism - Pilot subtype selectivity assay (AID 1347050; calls by dose curve)
# Outline: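 Pilot selectivity screen against hNpr2: HEK293 cGMP-sensor cells are treated with LOPAC1280 compounds, then with hNppC peptide at 1 nM final. The cGMP-driven luminescence change over 20 min at room temperature is the read-out.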
# Chain of Atrial natriuretic peptide receptor 2 (Homo sapiens) (P20594 whole entry, looked up): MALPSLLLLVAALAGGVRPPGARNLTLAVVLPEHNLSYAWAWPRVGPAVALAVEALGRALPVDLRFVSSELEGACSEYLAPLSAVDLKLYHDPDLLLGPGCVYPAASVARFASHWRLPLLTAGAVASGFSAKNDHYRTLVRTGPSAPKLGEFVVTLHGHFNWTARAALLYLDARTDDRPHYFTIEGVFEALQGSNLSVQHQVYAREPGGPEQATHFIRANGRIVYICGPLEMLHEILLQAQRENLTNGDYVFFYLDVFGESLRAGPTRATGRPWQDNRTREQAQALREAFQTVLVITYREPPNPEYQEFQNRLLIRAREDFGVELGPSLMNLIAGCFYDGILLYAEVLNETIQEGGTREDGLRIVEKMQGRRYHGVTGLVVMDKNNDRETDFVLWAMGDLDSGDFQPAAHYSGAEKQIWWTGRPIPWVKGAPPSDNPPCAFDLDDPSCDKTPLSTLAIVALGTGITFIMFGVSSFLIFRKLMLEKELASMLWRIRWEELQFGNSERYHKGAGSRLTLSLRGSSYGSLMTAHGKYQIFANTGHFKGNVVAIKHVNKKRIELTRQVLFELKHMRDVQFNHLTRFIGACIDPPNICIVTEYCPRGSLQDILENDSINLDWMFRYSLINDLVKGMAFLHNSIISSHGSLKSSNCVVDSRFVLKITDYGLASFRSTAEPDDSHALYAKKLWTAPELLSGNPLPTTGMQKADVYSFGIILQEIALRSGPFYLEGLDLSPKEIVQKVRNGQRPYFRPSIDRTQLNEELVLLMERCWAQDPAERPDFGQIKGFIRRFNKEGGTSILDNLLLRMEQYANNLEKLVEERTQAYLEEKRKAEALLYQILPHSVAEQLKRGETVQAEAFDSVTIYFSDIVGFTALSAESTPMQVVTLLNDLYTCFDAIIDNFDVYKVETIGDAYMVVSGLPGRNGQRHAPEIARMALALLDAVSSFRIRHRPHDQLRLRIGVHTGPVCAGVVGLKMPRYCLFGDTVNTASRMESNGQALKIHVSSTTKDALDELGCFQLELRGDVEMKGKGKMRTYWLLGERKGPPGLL
smiles,measurement,setting,value
CC(C#N)C(C)O[C@@H]1O[C@H](CO)[C@@H](O)[C@H](O)[C@H]1O (stereo partly specified),Potency,[1],inactive
same,Potency,[2],inactive
C=C1C(=O)O[C@H]2[C@H]1[C@@H](OC(=O)C(C)CO)C[C@@]1(C)[C@H](O)CCC(=O)[C@H]21 (stereo partly specified),Potency,[1],inactive
same,Potency,[2],inactive
CCC[C@@H]1C[C@@H](C(=O)N[C@H](C(C)Cl)[C@H]2O[C@H](SC)[C@H](O)[C@@H](O)[C@H]2O)N(C)C1 (stereo partly specified),Potency,[2],inactive
CNC(=O)Nc1ccc(OC)c(NC(=O)NC(=O)c2cc(F)c(F)cc2Cl)c1,Potency,[2],inactive
N[C@@H](CC(=O)N1CCn2c(nnc2C(F)(F)F)C1)Cc1[nH]nc2c(F)c(F)ccc12,Potency,[2],inactive
C[C@@H]1CCC2C(C)(C)[C@H](O)CC[C@]2(C)[C@@]12Cc1c(O)cc3c(c1O2)CN(CCO)C3=O (stereo partly specified),Potency,[2],inactive
CCCCC(C)(O)C/C=C/[C@H]1[C@H](O)CC(=O)[C@@H]1CCCCCCC(=O)OC (stereo partly specified),Potency,[2],inactive
CC(C)C1=CC2=CCC3[C@](C)(CCC[C@@]3(C)C(=O)O)C2CC1=O (stereo partly specified),Potency,[2],inactive
COc1cc2c(Nc3ccc(Cl)c(Cl)c3F)ncnc2cc1OCC1C[C@@H]2CN(C)C[C@@H]2C1 (stereo partly specified),Potency,[2],18.4 µM (active)
N#CC1C(=O)Nc2scc(-c3ccc(-c4ccccc4O)cc3)c2C1=O (stereo unspecified),Potency,[2],inactive
COc1cc(N2CCC(O)CC2)ccc1Nc1cc(Nc2ccccc2S(=O)(=O)C(C)C)c2cc[nH]c2n1,Potency,[2],11.4 µM (active)
O=C(O)c1cc(=O)c2c3nc4ccccc4oc-3cc(=O)c2[nH]1,Potency,[2],inactive
C=C1CCC(OC(C)=O)C2(C)CC3(O)OC(=O)C(C)=C3CC12 (stereo unspecified),Potency,[2],inactive
CC(=C/C(=O)O)/C=C/[C@]1(O)[C@@]2(C)CO[C@]1(C)C[C@H](O[C@@H]1O[C@H](CO)[C@@H](O)[C@H](O)[C@H]1O)C2,Potency,[2],inactive
C=C1CCC2C(C)(C)CC(=O)CC2(C)C1CCC(C)CCOC(C)=O (stereo unspecified),Potency,[2],inactive
O=S(=O)(Nc1ccc(C(O)(C(F)(F)F)C(F)(F)F)cc1)c1cccs1,Potency,[2],inactive
O=C(OCC12OC1C=CC(OC(=O)c1ccccc1)C2O)c1ccccc1 (stereo unspecified),Potency,[2],inactive
CC(=O)N[C@@H](CC(=O)N[C@@H](CCC(=O)O)C(=O)O)C(=O)O,Potency,[2],inactive
CCOC(=O)c1c(C)nn(-c2cccc([N+](=O)[O-])c2)c1C,Potency,[2],inactive
COc1cc([C@H]2OC[C@@H]3[C@@H](c4ccc(O[C@@H]5O[C@H](CO)[C@@H](O)[C@H](O)[C@H]5O)c(OC)c4)OC[C@]23O)ccc1O,Potency,[2],inactive
CC1CCC2C(C)(C)C(O)CCC2(C)C12Cc1c(O)cc3c(c1O2)CN=C3N (stereo unspecified),Potency,[2],inactive
O=C(/C=C/c1ccc(O)c(O)c1)OCc1ccccc1O[C@@H]1O[C@H](CO)[C@@H](O)[C@H](O)[C@H]1O,Potency,[2],inactive
CCCCC/C=C\C/C=C\CCCCCCCC(=O)O,Potency,[2],inactive
C=CCc1ccc(O[C@@H]2O[C@H](CO[C@@H]3O[C@@H](C)[C@H](O)[C@@H](O)[C@H]3O)[C@@H](O)[C@H](O)[C@H]2O)cc1,Potency,[2],inactive
CC1(C)CC[C@]2(C(=O)O[C@@H]3O[C@H](CO)[C@@H](O)[C@H](O)[C@H]3O)CC[C@]3(C)C(=CCC4[C@@]5(C)C[C@@H](O)[C@H](O)C(CO)(CO)C5CC[C@]43C)C2[C@@H]1O (stereo partly specified),Potency,[2],inactive
CC(C)(C)NCc1cc(Nc2ccnc3cc(Cl)ccc23)c2c(c1O)CCCC2,"activity change, negative = cytotoxicity",[2],0.372% [at 0.354 µM]
CC1(C)CCCC2(C)C3=C(C(=O)OC3O)C(O)CC12 (stereo unspecified),Potency,[2],inactive
C[C@H]1[C@H](C)CC[C@]2(C(=O)O[C@@H]3O[C@H](CO)[C@@H](O)[C@H](O)[C@H]3O)CC[C@]3(C(=O)O)C(=CCC4[C@@]5(C)CC[C@H](O[C@@H]6O[C@H](CO)[C@@H](O)[C@H](O)[C@H]6O)C(C)(C)C5CC[C@]43C)[C@H]12 (stereo partly specified),outcome,[2],inactive [at 9.29 µM]
Cc1ncc([N+](=O)[O-])n1CC(O)CN1CCOCC1 (stereo unspecified),Potency,[2],inactive
c1ccc(C(OC2CCN(CCCc3nn[nH]n3)CC2)c2ccccc2)cc1,Potency,[2],inactive
COc1ccc(/C=C/C(=O)O[C@@H]2[C@@H](OC(C)=O)[C@@H](OC(C)=O)[C@H](O[C@H]3[C@@H]4C=CO[C@@H](O[C@@H]5O[C@H](CO)[C@@H](O)[C@H](O)[C@H]5O)[C@@H]4[C@@]4(CO)O[C@@H]34)O[C@H]2C)cc1O,Potency,[2],inactive
COC1CCCC/C(C)=C/C2C=C(C)C(C)C3C(CC(C)C)NC(=O)C23C(=O)C1 (stereo unspecified),Potency,[2],inactive
CC(=O)N[C@@H](CC(C)C)C(=O)N[C@@H](CCC(=O)O)C(=O)N[C@@H](CCC(=O)O)C(=O)N[C@@H](CC(=O)O)C(=O)Nc1ccc2c(C(F)(F)F)cc(=O)oc2c1 (Ac-LEED-{AFC}),Potency,[2],inactive
COC(=O)C1C(CC(C)=O)C=CC(O)C12Oc1cc(C)cc(O)c1C2=O (stereo unspecified),Potency,[2],inactive
O=c1c2cccnc2n(-c2cccc([N+](=O)[O-])c2)c(=O)n1Cc1ccncc1,Potency,[2],inactive
O=c1ccn([C@@H]2O[C@H](CO)[C@@H](O)[C@H]2O)c(=O)[nH]1,Potency,[2],inactive
O=C(O)C1CCCN1 (stereo unspecified),Potency,[2],inactive
COc1cc2c(cc1O)CCN[C@]21CS[C@@H]2c3c(OC(C)=O)c(C)c4c(c3[C@H](COC1=O)N1[C@@H]2[C@H]2c3c(cc(C)c(OC)c3O)C[C@@H]([C@@H]1O)N2C)OCO4,Potency,[2],1.46 µM (active) and 1.41 µM (active)
CC(C)=CCC/C(C)=C/CC/C(C)=C/CC[C@]1(C)CCc2cc(O)cc(C)c2O1,Potency,[2],inactive
C=C(C)[C@@H]1CC[C@](C)(O)[C@@H](OC(=O)c2ccccc2)C1,Potency,[2],inactive
COc1cc(/C=C/C(=O)OC2CC(OC(C)=O)C(OC(C)=O)C3C2CCC2C(=O)OC(c4ccoc4)CC23C)ccc1O[C@@H]1O[C@H](CO)[C@@H](O)[C@H](O)[C@H]1O (stereo partly specified),Potency,[2],inactive
CC1CCC2(C(=O)OC3OC(CO)C(O)C(O)C3O)CCC3(C)C(=CCC4C5(C)CC(O)C(O)C(C)(C(=O)O)C5CCC43C)C2C1(C)O (stereo unspecified),Potency,[2],inactive
CN1Cc2c(N)cccc2C(c2ccccc2)C1 (stereo unspecified),outcome,[3],inactive
same,outcome,[4],inactive
